High-throughput results deposited in PubChem BioAssay by National Center for Advancing Translational Sciences (NCATS).
An excerpt weighted towards active compounds, which were near 9.4% of everything screened.
FLuc counter: inhibits or activates purified firefly luciferase, miR-21 counter-screen | AID 588342 | P08659 | Potency, µM (series often up to 57.5 µM), for the others: top-dose activity change, negative = inhibition, actives largely listed as inhibitors | purified FLuc, Km substrates, luminescence inhibition | 360,000 compounds, 6.9% hits;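 note: plate controls were vehicle for no effect and reference inhibitor for full effect; nearly all actives have a fitted effect of over 55% in size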
Target sequence (P08659 whole entry, looked up): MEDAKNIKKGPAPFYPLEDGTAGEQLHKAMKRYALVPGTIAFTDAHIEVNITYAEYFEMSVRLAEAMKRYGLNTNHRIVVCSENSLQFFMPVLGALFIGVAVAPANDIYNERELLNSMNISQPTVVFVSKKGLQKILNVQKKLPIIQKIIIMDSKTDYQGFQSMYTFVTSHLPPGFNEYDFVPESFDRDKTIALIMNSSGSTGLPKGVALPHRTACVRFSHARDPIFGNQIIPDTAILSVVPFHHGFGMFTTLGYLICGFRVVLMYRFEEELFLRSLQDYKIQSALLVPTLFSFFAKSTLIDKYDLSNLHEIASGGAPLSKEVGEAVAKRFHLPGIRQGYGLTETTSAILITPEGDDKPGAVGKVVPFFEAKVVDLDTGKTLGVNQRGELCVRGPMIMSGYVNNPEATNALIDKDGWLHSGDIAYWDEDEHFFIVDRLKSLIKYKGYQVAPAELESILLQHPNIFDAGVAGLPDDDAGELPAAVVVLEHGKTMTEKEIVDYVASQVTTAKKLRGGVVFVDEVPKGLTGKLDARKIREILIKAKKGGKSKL
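Purified P. pyralis luciferase (10nM final) with 10uM D-luciferin and 10uM ATP (Km levels) in 50mM Tris acetate pH 7.5, 10mM Mg acetate, 0.01% Tween-20, 0.05% BSA; qHTS 6-point titration, ~60 µM downward; luminescence read.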
ELG1 genotox: inducers of genotoxicity in HEK293T ELG1-luciferase cells | HEK293T ELG1-luciferase reporter, luminescence, 16 h | Potency, µM (highest dose often 46 µM), without a hit: at the highest dose activity change, positive = activation, usual class: activators | 330,000 compounds, 1.3% hits | AID 504466; note: % of control where 0% means no effect; nearly all actives have a fitted effect of over 60% in size
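Genotoxic stress is detected as increased luminescence from luciferase-tagged ELG1 in HEK293T cells, measured with ONE-Glo after a 16 hr treatment at 37 °C.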
NPC1 prom act: NPC1 promoter activation. Huh7 NPC1 promoter luciferase reporter, 24 h. Potency, µM (titrated, usually from 9.22 µM), inactives show top-dose activation, most hits filed as activators. 320,000 compounds, 2.4% hits. AID 485313; note: % of control where 0% means no effect; nearly all actives have a fitted effect of over 60% in size
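Luciferase expression driven by the NPC1 promoter was measured in stably transfected Huh7 cells after a 24 h compound incubation, using a luciferase reagent and a luminescence read.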
SMN2 splice up: increases expression of the SMN2 splice variant. HEK293 SMN2-luciferase splicing reporter, luminescence, 30-36 h. Potency, µM (doses to about 46.1 µM), inactives show top-dose activity change, positive = activation, actives largely listed as activators. 210,000 compounds, 2.8% hits. AID 1458; note: % of control where 0% means no effect; nearly all actives have a fitted effect of over 55% in size
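HEK293 cells carry an SMN2 minigene-luciferase reporter in which exon 7 inclusion puts luciferase in frame. Cells were seeded at 2000 cells/well, attached for 10-12 hours, then exposed to compounds for 30-36 hours at 37C before ONE-Glo luminescence.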
ELG1 DNA repair: ELG1-dependent DNA repair inhibition; HEK293T ELG1-luciferase reporter, luminescence, 16 h; DNA damage induced by 5-fluorouridine; Potency, µM (series often up to 46.1 µM), inactives show at the highest dose activity change, negative = inhibition, most hits filed as inhibitors; 330,000 compounds, 2.3% hits; note: % is set by controls: 0 for no effect and ±100 for the full control effect; nearly all actives have a fitted effect of over 55% in size
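Luminescence from the luciferase reporter, measured 30 min after ONE-Glo reagent at room temperature, was the read-out. Beforehand, 2,000 cells per well were exposed for 16 hr at 37 °C to 5-fluorouridine together with compound or vehicle.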
Rab9 promoter act: Rab9 promoter activation; Potency, µM (titrated, usually from 9.22 µM), for inactives: at the highest dose activation, negative = inhibition, hits mostly activators; Huh7 Rab9 promoter-luciferase reporter, luminescence, 24 h; 320,000 compounds, 2.8% hits; AID 485297; note: % of control where 0% means no effect; nearly all actives have a fitted effect of over 60% in size
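Huh7 cells stably carrying a Rab9 promoter-luciferase reporter, 1500 cells per well in OP-MEM I with 10% FBS, treated with compound 24 hours at 37C. Luciferase activity read by luminescence after 10 minutes with Amplite reagent.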
Numbers without * were called inactive; ? = inconclusive; · = no result shown; [ ] = dose if it differs, or a comment. Calls come from the whole dose curve; as a rule, active = well fitted curve in the direction sought with a large enough effect; inconclusive = small, poorly fitted or top-dose-only effect, or another doubt; inactive = no such curve, though single readings can be large; an effect the other way counts as inactive or inconclusive. Potency is the fitted concentration of half-maximal effect.

SMILES | FLuc counter | ELG1 genotox | NPC1 prom act | SMN2 splice up | ELG1 DNA repair | Rab9 promoter act
CNC(=S)Nc1cccc(C(C)=O)c1 | -2% | 0% | 1% | 24% | -7% | -6%
Cc1ccc(Cl)cc1N1CCN(C(=O)C2CCN(S(=O)(=O)c3c(C)nn(C)c3C)CC2)CC1 | 1% | -10% | -2% | -30% | 18µM* | 1%
O=[N+]([O-])c1ncccc1OCc1ccc(Cl)c(Cl)c1 | 24µM* | 18µM* | ? | · | ? | ?
O=C1NC(=S)S/C1=C/c1ccc(Oc2cnccn2)cc1 | 21µM* | 2% | 15% | 1% | 8% | ?
O=S(=O)(Nc1ccc(N2CCCCC2)cc1)c1ccc(F)c(F)c1 | -2% | -3% | 0% | -71% | 3% | -7%
COc1ccc(N2CC(NC(=O)/C=C\c3ccccc3)CC2=O)cc1 (centres undefined) | -6% | · | · | · | · | ·
CCc1nnc2sc(-c3ccc(NC(=O)c4ccc5c(c4)OCCO5)cc3)nn12 | 0% | -13% | -2% | -23% | 5.8µM* | -4%
Cc1cnc(NC(=O)COc2cccc3c2OC(C)(C)C3)s1 | -4% | -3% | -2% | 20µM* | 26% | -1%
COCCCNC(=O)COC(=O)c1ccc(-c2nc3ccccc3s2)s1 | 5.4µM* | 14% | 23% | 13µM* | ? | ?
COc1c(C)cccc1C(=O)Nc1cccc2ccc(C)nc12 | -19% | · | · | -24% | · | ·
NC(=O)NNC1=Nc2cccc3cccc1c23 | 2% | -6% | -12% | -4% | -11% | 0%
COc1ccc(CC(=O)Nc2cccc(/C(C)=N/NC(=O)c3cccc([N+](=O)[O-])c3)c2)cc1 | ? | -10% | -3% | -17% | ? | 0%
Cc1ccc(/C=N/NC(=O)c2cc(C)oc2C)cc1 | 4.3µM* | ? | 12% | · | ? | 24%
COCCNC(=O)CSc1nc2nn(-c3ccccc3)c(=O)c-2c2n1CCCCC2 | 1% | 4% | -6% | -7% | 3% | 0%
O=C(COC(=O)c1ccccc1-n1cnnn1)c1ccc(F)c(F)c1 | ? | ? | 14% | · | ? | 13%
COCCCNC(=O)c1sc2nc(C)c(C(=O)Nc3ccc(C)cc3C)c(-c3ccccc3Cl)c2c1N | -19% | · | · | -12% | · | ·
CCc1ccc(C(=O)NNc2ccc(C)c(Cl)c2)cc1 | -17% | 10% | 16% | · | 18µM* | -3%
CCN(CCn1cccn1)C(=O)c1cc(COc2ccc(F)c(F)c2)on1 | ? | 9% | 13% | · | ? | 24%
CCN(CC)S(=O)(=O)c1ccc(N2CCOCC2)c(NC(=O)c2sccc2C)c1 | · | -3% | · | · | 18µM* | ·
C(=N\N1CCN(c2ccccn2)CC1)/c1cccc2ccccc12 | 17µM* | -3% | 2% | · | ? | 2%
CN(C)c1ccc(/C=C2\CCCCC2=O)cc1 | 2.7µM* | 5.8µM* | 3.5µM* | 22µM* | ? | 3.2µM*
Cc1ccc2nc(N3C(=O)CNC3=S)sc2c1 | 1.5µM* | 21µM* | 1.1µM* | · | ? | ?
C[C@@H](N=C(N)N)C(=O)O | · | · | · | -6%[9.22 µM] | · | ·
C=C(C)CSc1nnc2n(N)c(=O)c3ccccc3n12 | 17µM* | ? | 20% | 18% | ? | ?
CN=c1scc(-c2ccc(F)cc2)n1/N=C/c1ccc(O)c(O)c1 | 0.67µM* | -7% | -44% | ? | ? | 15%
COc1ccccc1/C=C/C(=O)/C=C/c1ccccc1O | 3.4µM* | -15% | -37% | · | ? | -42%
CCOc1cc2sc(N3CCC(C(=O)Nc4ccccc4Cl)CC3)nc2cc1Br | 0% | · | · | ? | · | ·
Cc1cccc2cc(/C=N/NC(=O)c3ccncc3)c(Cl)nc12 | -1% | -1% | -6% | · | -11% | -2%
CCOc1ccc(-c2oc3ccc(C)cc3c(=O)c2O)cc1 | 1% | · | · | -6% | · | ·
CCC(C)NC(=O)Cn1c(COc2ccc(Cl)cc2Cl)nc2ccccc21 (centres undefined) | 6µM* | ? | 24% | 22µM* | ? | ?
